This passage reports Potency and max activation results from PubChem BioAssay (Tox21).

Experiment [1] can be described thus: Caspase-3/7 induction in CHO-K1 cells by small molecules, qHTS assay (AID 1346980). Note: nearly all actives have a fitted effect of over 15% in size. In outline:
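Luminescent Caspase-Glo 3/7 read (30min, room temperature) quantified apoptosis induction. Cells were wild-type CHO-K1, treated with compound for 17hr at 37 C and 5% CO2.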

The target in experiment [2] is Nuclear receptor subfamily 1 group I member 2 (Homo sapiens) (UniProt O75469). The experiment in a line: Human pregnane X receptor (PXR) small molecule agonists, qHTS assay (AID 1346982). Note: nearly all actives have a fitted effect of over 35% in size. Note: potency is the fitted concentration of half-maximal effect. A digest of the protocol: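 Luminescence (ONE-Glo, 30 min RT) after 24 hr compound exposure of PXR-Luc HepG2 cells; cells rested 5 hr post-plating in 5% charcoal-stripped FBS medium.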
Chain of Nuclear receptor subfamily 1 group I member 2 (Homo sapiens) (O75469 whole entry, looked up): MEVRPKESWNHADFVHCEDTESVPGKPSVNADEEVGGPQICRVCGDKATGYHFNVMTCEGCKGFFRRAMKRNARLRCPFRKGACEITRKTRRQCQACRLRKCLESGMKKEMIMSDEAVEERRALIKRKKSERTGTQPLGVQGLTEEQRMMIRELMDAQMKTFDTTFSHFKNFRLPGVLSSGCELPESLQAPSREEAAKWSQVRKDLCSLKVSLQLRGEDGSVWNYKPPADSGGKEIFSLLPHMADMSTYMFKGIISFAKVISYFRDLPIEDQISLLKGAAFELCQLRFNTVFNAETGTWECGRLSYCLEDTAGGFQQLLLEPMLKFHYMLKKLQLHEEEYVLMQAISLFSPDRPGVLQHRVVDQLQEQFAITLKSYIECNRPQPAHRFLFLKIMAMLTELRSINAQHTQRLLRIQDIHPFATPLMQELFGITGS

Experiment [3] addresses Acetylcholinesterase (Homo sapiens) (UniProt P22303). The experiment in a line: Acetylcholinesterase (AChE) small molecule antagonists: colormetric cell-based qHTS assay (AID 1347395; calls by dose curve; note: nearly all actives have a fitted effect of over 30% in size; note: potency is the fitted concentration of half-maximal effect). A digest of the protocol:
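AChE inhibition read colorimetrically via DTNB–thiocholine in SH-SY5Y cells. Compound 30 min, substrate 90 min, both 37 C.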

For experiment [4] the target is unchanged. In words: Acetylcholinesterase (AChE) small molecule antagonists: enzyme-based qHTS assay (AID 1347397; calls by dose curve; note: nearly all actives have a fitted effect of over 55% in size). The note with it: Potency: AChE enzyme activity inhibition. In outline:
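Absorbance-based detection of thiocholine with DTNB served as the read-out. Recombinant human AChE was exposed to compound for 30 min at RT before a 10 min RT incubation with acetylthiocholine.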

The target is the same in experiment [5]. The experiment in a line: Acetylcholinesterase (AChE) small molecule antagonists: fluorescence cell-based qHTS assay (AID 1347398; calls by dose curve; note: nearly all actives have a fitted effect of over 50% in size). The conditions noted are these: Potency: AChE activity. In outline:
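Fluorimetric cell-based assay: intact SH-SY5Y cells, 30 min compound preincubation at 37 C, acetylthiocholine substrate with thiol probe Thiolite Green, 40 min RT development, fluorescence 490/520 nm.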

Experiment [6] has the same target. In words: Acetylcholinesterase (AChE) small molecule antagonists: enzyme-based qHTS assay with human liver microsomes (AID 1347399; calls by dose curve; note: nearly all actives have a fitted effect of over 60% in size). The note with it: Potency: qHTS inhibition. A digest of the protocol:
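Recombinant human AChE (50 mU/mL in the enzyme mix) and human liver microsomes (0.25 mg/mL final) were preincubated with compound and NADPH (0.25 mg/mL final) for 30 min at 37 C. Acetylthiocholine/DTNB was then added; thiocholine was read colorimetrically after 10 min at room temperature.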

Experiment [7] addresses Cytochrome P450 2D6 (Homo sapiens) (UniProt P10635). The experiment in a line: Cytochrome P450 Family 2 Subfamily D Member 6 (CYP2D6) small molecule antagonists: luciferase reporter qHTS assay (AID 1671196). Note: nearly all actives have a fitted effect of over 50% in size. Note: potency is the fitted concentration of half-maximal effect. In outline: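 Inhibition of CYP2D6 was gauged by loss of luminescence, since light produced tracks the luciferin generated from a proluciferin substrate. A 10 min room-temperature preincubation preceded 1 h NADPH-supported turnover.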

For experiment [8], the target named is Cytochrome P450 2C19 (Homo sapiens) (UniProt P33261). In words: Cytochrome P450 Family 2 Subfamily C Member 19 (CYP2C19) small molecule antagonists: luciferase reporter qHTS assay (AID 1671197). Note: nearly all actives have a fitted effect of over 65% in size. Note: potency is the fitted concentration of half-maximal effect. In outline: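 Light output is proportional to CYP2C19 activity: proluciferin substrate is converted to luciferin, then detected by a luciferin detection reagent that also stops the 1 h, 37C NADPH-driven reaction. Ketoconazole serves as positive control.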
Chain of Cytochrome P450 2C19 (Homo sapiens) (P33261 whole entry, looked up): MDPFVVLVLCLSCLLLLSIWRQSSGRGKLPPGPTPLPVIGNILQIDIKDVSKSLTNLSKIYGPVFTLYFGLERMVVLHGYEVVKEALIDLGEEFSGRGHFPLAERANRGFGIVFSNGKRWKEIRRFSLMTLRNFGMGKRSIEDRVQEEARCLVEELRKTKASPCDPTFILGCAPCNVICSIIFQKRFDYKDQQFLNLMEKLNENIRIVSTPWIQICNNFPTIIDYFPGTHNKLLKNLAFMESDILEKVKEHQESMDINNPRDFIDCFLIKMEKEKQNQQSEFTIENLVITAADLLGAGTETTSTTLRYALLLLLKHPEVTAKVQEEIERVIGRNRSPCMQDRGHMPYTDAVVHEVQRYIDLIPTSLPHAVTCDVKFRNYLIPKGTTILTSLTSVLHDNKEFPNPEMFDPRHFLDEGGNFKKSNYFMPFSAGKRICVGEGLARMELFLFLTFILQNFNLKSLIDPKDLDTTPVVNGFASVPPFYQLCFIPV

Experiment [9] concerns the target Cytochrome P450 2C9 (Homo sapiens) (UniProt P11712). The experiment in a line: Cytochrome P450 Family 2 Subfamily C Member 9 (CYP2C9) small molecule antagonists: luciferase reporter qHTS assay (AID 1671198). Note: nearly all actives have a fitted effect of over 50% in size. Note: potency is the fitted concentration of half-maximal effect. In outline: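 Enzyme-substrate mix preincubated with compound 10 min at room temperature; reaction started with NADPH regeneration solution, 1 h 37C. Luminescent luciferin product read after 20 min detection reagent.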

In experiment [10] the target is Cytochrome P450 3A4 (Homo sapiens) (UniProt P08684). In words: Cytochrome P450 Family 3 Subfamily A Member 4 (CYP3A4) small molecule antagonists: luciferase reporter qHTS assay (AID 1671201). Note: nearly all actives have a fitted effect of over 50% in size. Note: potency is the fitted concentration of half-maximal effect. In outline:
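Proluciferin-to-luciferin conversion by CYP3A4, NADPH-regenerated, 1 h RT; luminescence read as RLU. Ketoconazole as control.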

The target in experiment [11] is Cytochrome P450 1A2 (Homo sapiens) (UniProt P05177). The experiment in a line: Cytochrome P450 Family 1 Subfamily A Member 2 (CYP1A2) small molecule antagonists: luciferase reporter qHTS assay (AID 1671199). Note: nearly all actives have a fitted effect of over 50% in size. Note: potency is the fitted concentration of half-maximal effect. A digest of the protocol:
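Signal from luciferin formed by CYP1A2 from a proluciferin substrate is read as luminescence, expressed in relative luminescence units. Compounds sit with enzyme 10 min, NADPH-driven reaction runs 1 h, all at room temperature.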

Experiment [12] has as its target Voltage-gated inwardly rectifying potassium channel KCNH2 (Homo sapiens) (UniProt Q12809). In words: Human Ether-a-go-go-Related Gene (hERG) channel small molecule antagonists: fluorescence cell-based qHTS assay (AID 1671200). Note: nearly all actives have a fitted effect of over 50% in size. Note: potency is the fitted concentration of half-maximal effect. In outline:
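Kinetic two-minute fluorescence traces, sampled at 1 s, were collected following thallium stimulus of U2OS cells (1000 per well) that had been cultured overnight at 37 C and loaded with FluxOR II.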

Experiment [13] deals with Nuclear receptor subfamily 1 group I member 2 (Rattus norvegicus) (UniProt Q9R1A7). In words: Rat pregnane X receptor (rPXR) activation by small molecules, qHTS assay (AID 1346983). Note: nearly all actives have a fitted effect of over 20% in size. The conditions noted are these: rPXR luciferase reporter cells, One-Glo luminescence, 24 h; max activation: stronger effect = higher value. In outline:
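Luminescent readout (One-Glo luciferase, 30 min room temperature) followed 24 hr compound treatment at 37 C of rPXR cells plated 2,000 per well and preincubated 5hr; qHTS format with compounds delivered in DMSO.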

Experiment [14] deals with Nuclear receptor subfamily 1 group I member 2 (Homo sapiens) (UniProt O75469). In words: Human pregnane X receptor (PXR) activation by small molecules, qHTS assay (AID 1346985). Note: nearly all actives have a fitted effect of over 40% in size. A digest of the protocol: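 DPX-2 cells (HepG2 co-transfected with a PXR response element and a CYP3A4-promoter luciferase construct) were seeded at 2,000 per well, rested 5 hr at 37C, then exposed to DMSO-dissolved compounds for 24 hr. Activation was read as luciferase luminescence.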

For experiment [15] the target is unchanged. The experiment in a line: CYP3A4 induction through human pregnane X receptor (PXR) by small molecules, qHTS assay (AID 1346984). Note: nearly all actives have a fitted effect of over 40% in size. A digest of the protocol: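 DPX-2 reporter cells; 24h cpd, 37C; Luciferin-IPA 3uM final x3h; One-Glo 30 min RT; lumi read.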
Experiment [16] is described as follows: Caspase-3/7 induction in HepG2 cells by small molecules, qHTS cell viability counter screen (AID 1346981). Note: nearly all actives have a fitted effect of over 30% in size. Note: potency is the fitted concentration of half-maximal effect. A digest of the protocol: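 Counter screen for cytotoxicity: HepG2 exposed 16 hr to compounds, then CellTiter-Fluor viability signal (fluorescence, 1 hr reagent incubation).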

Each structure is given as a SMILES string. Where “and” joins values, the source holds several entries; their conditions need not be identical. Equal entries are not always repeated. Inconclusive results are not listed. More than one record can exist for a structure, and the calls need not agree. Calls of active or inactive are those of the source. Unless noted, calls come from the whole dose curve; as a rule, active = well fitted curve in the direction sought with a large enough effect in the repeat runs; inconclusive = weak or mixed curves; inactive = no such curve, though single readings can be large; an effect the other way counts as inactive or inconclusive.
% is set by controls: 0 for no effect and ±100 for the full control effect.

Chain of Cytochrome P450 1A2 (Homo sapiens) (P05177 whole entry, looked up): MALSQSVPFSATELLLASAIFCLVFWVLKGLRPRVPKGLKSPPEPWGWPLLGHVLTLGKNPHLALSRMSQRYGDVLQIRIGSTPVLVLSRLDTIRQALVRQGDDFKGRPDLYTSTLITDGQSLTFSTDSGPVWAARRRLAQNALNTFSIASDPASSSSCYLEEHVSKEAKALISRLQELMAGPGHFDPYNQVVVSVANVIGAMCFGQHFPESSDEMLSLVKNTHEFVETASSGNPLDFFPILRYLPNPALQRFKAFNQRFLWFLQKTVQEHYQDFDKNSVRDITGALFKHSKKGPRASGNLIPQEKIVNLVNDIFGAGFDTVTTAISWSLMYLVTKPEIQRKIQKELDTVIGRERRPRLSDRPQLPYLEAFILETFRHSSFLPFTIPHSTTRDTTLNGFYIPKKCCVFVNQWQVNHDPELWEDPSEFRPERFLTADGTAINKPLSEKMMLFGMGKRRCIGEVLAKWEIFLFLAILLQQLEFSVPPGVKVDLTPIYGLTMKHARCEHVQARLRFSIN
Chain of Cytochrome P450 2D6 (Homo sapiens) (P10635 whole entry, looked up): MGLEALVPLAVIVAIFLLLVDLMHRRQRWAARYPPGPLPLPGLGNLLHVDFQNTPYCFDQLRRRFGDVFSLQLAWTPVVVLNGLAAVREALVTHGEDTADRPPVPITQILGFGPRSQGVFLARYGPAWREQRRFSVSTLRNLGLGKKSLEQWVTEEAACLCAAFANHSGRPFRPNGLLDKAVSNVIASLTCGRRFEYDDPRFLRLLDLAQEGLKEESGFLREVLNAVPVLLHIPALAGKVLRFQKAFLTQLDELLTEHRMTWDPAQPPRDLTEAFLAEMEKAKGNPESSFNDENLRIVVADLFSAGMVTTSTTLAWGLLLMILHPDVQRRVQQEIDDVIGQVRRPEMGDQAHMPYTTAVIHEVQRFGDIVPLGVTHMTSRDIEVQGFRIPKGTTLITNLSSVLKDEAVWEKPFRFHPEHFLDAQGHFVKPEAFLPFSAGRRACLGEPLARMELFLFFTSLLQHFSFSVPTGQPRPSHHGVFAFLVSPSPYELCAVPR
Chain of Cytochrome P450 3A4 (Homo sapiens) (P08684 whole entry, looked up): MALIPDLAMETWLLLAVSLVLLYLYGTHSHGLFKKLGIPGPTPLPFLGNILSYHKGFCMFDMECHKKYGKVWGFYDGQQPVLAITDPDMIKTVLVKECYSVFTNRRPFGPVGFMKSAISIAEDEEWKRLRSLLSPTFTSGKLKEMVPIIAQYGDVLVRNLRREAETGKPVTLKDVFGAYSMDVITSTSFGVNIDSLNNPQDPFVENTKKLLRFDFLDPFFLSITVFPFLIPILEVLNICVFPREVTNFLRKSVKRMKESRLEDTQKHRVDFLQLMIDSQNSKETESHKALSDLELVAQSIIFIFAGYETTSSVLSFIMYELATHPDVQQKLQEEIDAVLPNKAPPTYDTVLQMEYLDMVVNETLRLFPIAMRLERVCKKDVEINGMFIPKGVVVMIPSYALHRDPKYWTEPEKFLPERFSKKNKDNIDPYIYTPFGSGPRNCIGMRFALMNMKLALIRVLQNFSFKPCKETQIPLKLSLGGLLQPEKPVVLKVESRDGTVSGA
Chain of Acetylcholinesterase (Homo sapiens) (P22303 whole entry, looked up): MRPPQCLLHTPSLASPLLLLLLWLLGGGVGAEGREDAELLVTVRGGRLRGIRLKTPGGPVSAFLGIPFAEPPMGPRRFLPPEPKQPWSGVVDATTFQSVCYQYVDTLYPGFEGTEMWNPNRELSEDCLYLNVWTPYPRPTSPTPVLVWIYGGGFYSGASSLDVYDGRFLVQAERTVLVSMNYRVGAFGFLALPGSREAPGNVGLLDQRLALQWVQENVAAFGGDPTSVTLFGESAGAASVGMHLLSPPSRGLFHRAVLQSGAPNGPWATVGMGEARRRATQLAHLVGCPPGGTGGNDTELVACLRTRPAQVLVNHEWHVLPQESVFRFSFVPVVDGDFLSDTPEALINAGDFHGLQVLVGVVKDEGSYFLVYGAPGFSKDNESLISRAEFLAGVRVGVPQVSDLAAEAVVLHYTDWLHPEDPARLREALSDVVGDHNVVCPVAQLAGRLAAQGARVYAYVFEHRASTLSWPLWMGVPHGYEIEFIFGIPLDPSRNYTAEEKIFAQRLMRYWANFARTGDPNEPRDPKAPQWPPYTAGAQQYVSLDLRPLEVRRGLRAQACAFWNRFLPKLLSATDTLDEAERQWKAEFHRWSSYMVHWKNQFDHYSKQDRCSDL
Chain of Voltage-gated inwardly rectifying potassium channel KCNH2 (Homo sapiens) (Q12809 whole entry, looked up): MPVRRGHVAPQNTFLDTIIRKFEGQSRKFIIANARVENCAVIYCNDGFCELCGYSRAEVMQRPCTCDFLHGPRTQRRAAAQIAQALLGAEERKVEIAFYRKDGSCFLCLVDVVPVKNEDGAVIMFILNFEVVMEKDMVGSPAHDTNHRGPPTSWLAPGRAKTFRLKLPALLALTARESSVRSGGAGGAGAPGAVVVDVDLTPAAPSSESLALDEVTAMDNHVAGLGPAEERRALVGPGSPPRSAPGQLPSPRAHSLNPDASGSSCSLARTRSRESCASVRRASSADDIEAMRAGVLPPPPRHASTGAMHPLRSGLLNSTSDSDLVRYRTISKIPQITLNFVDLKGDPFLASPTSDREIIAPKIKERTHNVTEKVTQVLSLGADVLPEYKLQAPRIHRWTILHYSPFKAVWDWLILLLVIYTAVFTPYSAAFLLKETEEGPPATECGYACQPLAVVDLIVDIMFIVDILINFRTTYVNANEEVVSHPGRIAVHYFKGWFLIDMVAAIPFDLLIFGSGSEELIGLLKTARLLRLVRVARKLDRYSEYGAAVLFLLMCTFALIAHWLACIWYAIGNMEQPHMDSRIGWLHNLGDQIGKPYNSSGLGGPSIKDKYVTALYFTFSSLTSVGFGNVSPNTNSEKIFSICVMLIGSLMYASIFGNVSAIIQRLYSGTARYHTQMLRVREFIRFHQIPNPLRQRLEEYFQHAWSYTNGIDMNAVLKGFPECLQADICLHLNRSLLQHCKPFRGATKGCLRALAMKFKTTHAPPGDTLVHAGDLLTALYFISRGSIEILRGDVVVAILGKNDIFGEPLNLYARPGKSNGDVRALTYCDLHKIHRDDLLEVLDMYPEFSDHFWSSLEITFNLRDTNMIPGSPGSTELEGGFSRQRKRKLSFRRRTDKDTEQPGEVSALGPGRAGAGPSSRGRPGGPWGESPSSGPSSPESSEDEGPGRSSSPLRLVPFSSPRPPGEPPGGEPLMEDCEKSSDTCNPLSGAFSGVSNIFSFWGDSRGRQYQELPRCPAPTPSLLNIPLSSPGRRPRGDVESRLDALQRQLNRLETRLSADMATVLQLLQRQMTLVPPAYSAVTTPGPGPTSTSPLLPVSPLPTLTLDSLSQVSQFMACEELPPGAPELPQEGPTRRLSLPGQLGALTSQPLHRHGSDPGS
Chain of Cytochrome P450 2C9 (Homo sapiens) (P11712 whole entry, looked up): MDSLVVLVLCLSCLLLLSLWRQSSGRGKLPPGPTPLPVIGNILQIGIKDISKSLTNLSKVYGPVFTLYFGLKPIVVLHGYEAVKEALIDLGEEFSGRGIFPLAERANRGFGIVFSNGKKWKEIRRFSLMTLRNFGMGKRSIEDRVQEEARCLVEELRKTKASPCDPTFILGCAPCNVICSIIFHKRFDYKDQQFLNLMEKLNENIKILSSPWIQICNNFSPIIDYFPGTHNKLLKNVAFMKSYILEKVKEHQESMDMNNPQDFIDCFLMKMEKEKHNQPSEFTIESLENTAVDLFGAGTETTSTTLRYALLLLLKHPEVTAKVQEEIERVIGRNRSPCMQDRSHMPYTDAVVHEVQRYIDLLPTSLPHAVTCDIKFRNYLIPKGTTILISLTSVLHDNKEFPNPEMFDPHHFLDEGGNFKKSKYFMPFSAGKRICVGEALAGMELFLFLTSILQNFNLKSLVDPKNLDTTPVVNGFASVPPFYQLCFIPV

As to `CC(Cc1ccc(C(C)(C)C)cc1)CN1C[C@@H](C)O[C@@H](C)C1` (some centres undefined), the Potency result in [1], in experiment [3], in experiment [4], in experiment [5] and in experiment [6] was “inactive” throughout. Further, the Potency in experiment [2] is 30.6 µM (active); in experiment [7], 8.94 µM (active); in experiment [8], 31.7 µM (active); in experiment [9], 35.6 µM (active); in experiment [10] it was 22.4 µM (active).

Consider `CCN(CC)c1c([N+](=O)[O-])cc(C(F)(F)F)c(N)c1[N+](=O)[O-]`, for which the Potency result in experiment [1], in experiment [3], in [4], in experiment [5], in [6] and in [12] was “inactive” in each case. The Potency in experiment [2] was 6.86 µM (active); in experiment [8], 20 µM (active); in experiment [11], 0.356 µM (active).

Take `O=C(O)C1C2CCC(O2)C1C(=O)O` (centres undefined): the Potency entry in experiment [1], in [2], in experiment [3], in [4], in experiment [7] and in [9] was “inactive” each time. Further, the Potency result in experiment [10] is “inactive”. The Potency in [8] was 36 µM (active) and inactive.

On to `O=C(CCl)Nc1ccccc1`, for which the Potency result in [1], in experiment [3], in [4], in [5], in experiment [8] and in experiment [9] was “inactive” in each case. Also, the Potency result in [12] and in experiment [10] was “inactive” throughout. Further, in [7], the Potency is 39.9 µM (active).

With `CS(=O)(=O)c1ccc(C(=O)C2C(=O)CCCC2=O)c([N+](=O)[O-])c1`, the Potency result in [1], in [6], in experiment [12] and in [10] was “inactive” throughout. Also, the Potency in [3] is 27.2 µM (active); in experiment [8], 72.3 µM (active); in [9] it was 31.4 µM (active); in experiment [11], 50.3 µM (active).

For the compound `N#C/C=C/c1ccccc1`, the Potency entry in experiment [1], in [2], in experiment [3], in experiment [4], in experiment [5] and in [6] was “inactive” throughout. The Potency result in experiment [7], in experiment [8], in [9], in [12] and in [10] was “inactive” throughout. Moreover, the Potency in experiment [11] is 35.6 µM (active).

As to `OC(Cc1ccccc1Cl)(Cn1cncn1)C1(Cl)CC1` (centres undefined), the Potency entry in experiment [1], in experiment [3], in experiment [4], in [5] and in [6] was “inactive” each time. Further, the Potency in experiment [2] was 34.4 µM (active); in [8] it was 1.26 µM (active); in experiment [9], 2 µM (active); in experiment [11] it was 0.796 µM (active); in experiment [10] it was 0.2 µM (active).

Take `C[C@@H]1O[C@@H](O[C@@H]2C=C3CC[C@@H]4[C@H](CC[C@]5(C)[C@@H](c6ccc(=O)oc6)CC[C@]45O)[C@@]3(C)CC2)[C@H](O)[C@H](O)[C@H]1O`: the Potency result in [1], in experiment [2], in experiment [14], in [3], in experiment [4] and in experiment [5] was “inactive” throughout. The Potency entry in experiment [6], in [7], in [8], in [11], in experiment [12] and in [10] was “inactive” in each case. Further, in [13], the max activation is -3.43% (inactive).

In the case of `Clc1ccc(CSC(Cn2ccnc2)c2ccc(Cl)cc2Cl)cc1` (centres undefined), the Potency entry in experiment [1], in experiment [15], in experiment [3], in experiment [5] and in [6] was “inactive” throughout. Besides, the Potency in experiment [2] was 9.44 µM (active). In experiment [13], the max activation was 11.4% (inactive).

For the compound `CN(C)CCc1c[nH]c2cccc(O)c12`, the Potency entry in [1], in experiment [2], in [4] and in experiment [6] was “inactive” each time. Moreover, the Potency in experiment [3] is 19.8 µM (active); in [7] it was 7.03 µM (active); in experiment [8], 19.8 µM (active); in [9] it was 7.89 µM (active).

As for `Cc1cc(SCc2sc(-c3ccc(C(F)(F)F)c(F)c3)nc2C)ccc1OCC(=O)O`, the Potency result in experiment [1], in experiment [3], in experiment [5], in experiment [6], in [7] and in [8] was “inactive” throughout. The Potency entry in [10] was “inactive”. Moreover, the Potency in experiment [2] is 24.3 µM (active); in experiment [9], 35.6 µM (active).

In the case of `CC[C@H]1C[C@@H]2C[C@H]3c4[nH]c5ccc(OC)cc5c4CCN(C2)[C@@H]13`, the Potency result in experiment [1], in [2], in [3], in experiment [4] and in [6] was “inactive” throughout. For the same compound, the Potency in experiment [7] was 0.698 µM (active); in experiment [11], 44.1 µM (active).

With `ClC1=C(Cl)C2(Cl)C3C(Cl)C=CC3C1(Cl)C2(Cl)Cl` (centres undefined), the Potency result in experiment [16], in experiment [3], in experiment [4], in [5], in experiment [6] and in experiment [7] was “inactive” in each case. In addition, the Potency in experiment [8] was 8.98 µM (active) and 20 µM (active); in [9] it was 35.6 µM (active); in experiment [12] it was 21.9 µM (active); in experiment [10], 5.05 µM (active) and 11.2 µM (active).

Take `COP(=S)(OC)Oc1cc(Cl)c(Br)cc1Cl`: the Potency result in experiment [1], in experiment [4], in experiment [5], in [6] and in experiment [7] was “inactive” in each case. The Potency was 12.2 µM (active) in experiment [2], 17.8 µM (active) in [8], 5.64 µM (active) in experiment [9] and 11.2 µM (active) in [11].

In the case of `Oc1c(Br)c(Br)c(Br)c(Br)c1Br`, the Potency result in [1], in experiment [3], in experiment [4], in experiment [5], in experiment [6] and in [7] was “inactive” throughout. The Potency result in experiment [8], in experiment [12] and in [10] was “inactive” throughout. Further, the Potency was 61.5 µM (active) in experiment [2], 35.8 µM (active) in [9] and 56.8 µM (active) in experiment [11].

Regarding `CC(C)(C)c1cc([N+](=O)[O-])cc(C(C)(C)C)c1O`, the Potency entry in experiment [1], in [3], in [4], in experiment [5], in experiment [6] and in experiment [10] was “inactive” in each case. The Potency is 5.45 µM (active) in experiment [2], 31.7 µM (active) in experiment [8] and 12.6 µM (active) in experiment [9].

Take `CCN(CC)C(=S)[S-].CCN(CC)C(=S)[S-].[Zn+2]`: the Potency is 27.1 µM (active) in experiment [16]; 4.29 µM (active) in experiment [2]; 49.8 µM (active) in [8]; 15.8 µM (active) in [9]; 8.63 µM (active) in [12]. Besides, the Potency result in experiment [3], in experiment [4], in experiment [5] and in [11] was “inactive” each time.
